The source of these data is PubChem BioAssay (Tox21).

Structures are written as SMILES. Active and inactive are the calls of the source. Calls come from the whole dose curve.
% is set by controls: 0 for no effect and ±100 for the full control effect.

The assay can be described thus: qHTS assay to identify small molecule agonists of the sonic hedgehog signaling (Shh) pathway (AID 1259368).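 Note: NIH/3T3-derived 3T3Gli1-Luc cells carrying a stable Gli1-driven firefly luciferase reporter; nearly all actives have a fitted effect of over 15% in size.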 As to conditions: NIH/3T3 Gli1-Luc reporter, luciferase, 24 h, active compounds read high; series mostly up to 92.4 µM; activity change: at the top concentration. From the text: National Center for Advancing Translational Sciences [NCATS]
NIH Chemical Genomics Center [NCGC]
U.S. Environmental Protection Agency [EPA]
National Institutes of Environmental Health Sciences [NIEHS]
National Toxicology Program [NTP]
The sonic hedgehog (Shh) pathway is essential for normal embryonic development. Dysregulation of the Shh pathway can cause severe developmental defects in organs. Therefore chemicals that interfere with the pathway are potential developmental toxicants. A cell line designated 3T3Gli1-Luc (DMB/OARSA/CFSAN/FDA, Laurel, MD), a NIH/3T3 derived clone containing stably integrated Gli1-Luc reporter is used to detect chemical interference of the Shh pathway, by changes in the expression of the firefly Luc gene under the control of the Gli1 transcriptional response element. This cell line was used to screen Tox21 libraries for identifying and prioritizing the potential developmental toxicants that interfere Shh pathway.
3T3 Gli1-Luc cells were dispensed at 2,000 per well in 5uL of culture medium into white solid bottom 1536-well plates (Greiner Bio-One, Monroe, NC) using a Multidrop Combi (Thermo Scientific, Waltham, MA) dispenser. The assay plates were incubated at 37 C and 5% CO2 for 4hr, and then 23nL of compounds dissolved in DMSO and positive control were transferred using a Pintool station (Wako, San Diego, CA). The assay plates were incubated at 37C and 5% CO2 for 24hr. For luciferase read, 4uL of Amplite Luciferase reporter gene assay reagent (AAT Bioquest, Inc. Sunnyvale, CA) was added to each well of the assay plates using Flying Reagent Dispenser (FRD, Aurora Discovery, San Diego, CA) and incubated at room temperature for 30min. The luminescence signal was measured using a ViewLux plate reader (Perkin Elmer, Shelton, CT).
A general note: qHTS replaces the single test concentration by a dilution series.
As for `C1CN2CCC1CC2`, the “activity change” value is -0.771% [at 42.5 µM] (inactive).

For the compound `C[C@H]1CCCC(=O)CCC/C=C/c2cc(O)cc(O)c2C(=O)O1`, the result was inactive.

On to `CC(O)CCl` (stereo not given), for which the “activity change” value is -0.0626% (inactive).

For `C(COCC1CO1)OCC1CO1` (stereo not given), the “activity change” value is 0.628% (inactive).

On to `O=C(O)CBr`, for which the “activity change” value was -0.445% (inactive).

Turning to `CCN(CC)C1CCCCC1`, the “activity change” value was -0.0091% (inactive).

As for `CCNP(=S)(OC)O/C(C)=C/C(=O)OC(C)C` (stereo not given), the “activity change” value is 0.151% (inactive).

`ClCOCCl`: the “activity change” value was -0.641% (inactive).

Regarding `C=C(Cl)CCl`, the “activity change” value is -0.0286% (inactive).

In the case of `O=C(CCl)NCO`, the “activity change” value is 0.833% (inactive).

For `O=C1CCCCC1Cl` (stereo not given), the “activity change” value was 0.741% (inactive).

For `O=C(Cl)C(Cl)Cl`, the “activity change” value was -1.39% (inactive).

Regarding `CCC1(c2ccccc2)CCC(=O)NC1=O` (stereo not given), the “activity change” value was -0.0367% [at 42.5 µM] (inactive).

On to `CN1C(=O)COc2c(C(=O)NC3CN4CCC3CC4)cc(Cl)cc21` (stereo not given), for which the “activity change” value is -1.03% [at 42.5 µM] (inactive).

Regarding `CN(C)C1CCCCC1`, the “activity change” value is -0.247% (inactive).

In the case of `Nc1c(Cl)c(F)nc(OCC(=O)O)c1Cl`, the “activity change” value is -0.681% (inactive).

Regarding `CC[C@H](N)c1ccccc1`, the “activity change” value is -0.164% (inactive).

Turning to `ClCCCCl`, the “activity change” value is 0.643% (inactive).

In the case of `C=CCN1CC[C@]23CCCC[C@H]2[C@H]1Cc1ccc(O)cc13`, the “activity change” value is 0.129% [at 42.5 µM] (inactive).

As for `CON(C)C(=O)Nc1ccc(Br)c(Cl)c1`, the “activity change” value was 2.4% (inactive).

For the compound `C=CC1(C)OC(=O)N(c2cc(Cl)cc(Cl)c2)C1=O` (stereo not given), the result was inactive.

Consider `CCOC(=O)C(Cl)Cc1cc(-n2nc(C)n(C(F)F)c2=O)c(F)cc1Cl` (stereo not given), for which the “activity change” value was -0.646% (inactive).

For `CCC1(CC)C(=O)C=CNC1=O`, the “activity change” value is 0.204% [at 42.5 µM] (inactive).

As for `C[C@H](N)C(=O)c1ccccc1`, the “activity change” value was 0.973% (inactive).

For the compound `CCOc1cc(OP(=S)(OC)OC)nc(CC)n1`, the “activity change” value was -0.0528% (inactive).

Regarding `BrCCc1ccccc1`, the “activity change” value was -1.78% (inactive).

Consider `CC1NCCOC1c1ccccc1` (stereo not given), for which the “activity change” value was -0.0149% [at 42.5 µM] (inactive).

`O=C(O)c1c(Cl)ccc2cc(Cl)cnc12`: the “activity change” value is -1.15% (inactive).

Take `O=C(O)C(Cl)Br` (stereo not given): the “activity change” value is 0.792% (inactive).

For the compound `COc1cccc(C=O)c1`, the “activity change” value was -0.386% (inactive).

Turning to `O=[N+]([O-])CCO`, the “activity change” value was 2.6% (inactive).

Consider `CCCCCCCC(=O)Cl`, for which the “activity change” value is 5.75% (inactive).

`ClC1=C(Cl)C2(Cl)C(CBr)CC1(Cl)C2(Cl)Cl` (stereo not given): the result was inactive.

As to `CN(C)CCN(C)C`, the “activity change” value is 0.0806% (inactive).

For `CC(C)N(Cc1ccccc1)C(=O)C(C)(C)C`, the “activity change” value was -0.0181% (inactive).

`NC1(c2ccccc2)CCCCC1`: the “activity change” value was -2.67% (inactive).

Consider `CON(C)C(=O)Nc1ccc(Br)cc1`, for which the “activity change” value is 2.14% (inactive).

As to `CCCC[N+](=O)[O-]`, the “activity change” value was -0.536% (inactive).

In the case of `N[C@@H]1C[C@H]1c1ccccc1`, the “activity change” value was 0.377% [at 42.5 µM] (inactive).

On to `CC(=O)OCC1=C(C(=O)O)N2C(=O)[C@@H](N)[C@H]2SC1`, for which the activity change was 0.594% [at 18.9 µM] (inactive).
